# Test results published in PubChem BioAssay.
# Values without a mark were called inactive. For some of these results: Measured potencies and affinities stand elsewhere. Calls of active or inactive are those of the source. Unless noted, no rule for the calls is given here.
# Key:
# [1] = antimalarial activity against Dd2 strain (AID 2302;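 active = growth inhibition above 50% at the single 2 µM test dose, taken to imply half-maximal potency below 2 µM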;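 also: 0% = DMSO untreated growth and 100% = chloroquine plus artemisinin killed control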); settings: P. falciparum Dd2 in RBCs, LDH growth readout, 72 h; at 2 µM; hits give high values
# [2] = HepG2 cytotoxicity, primary screen, cytotoxicity control for P. falciparum antimalarial project, cell-based, ATP luminescence (AID 2303;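 active = inhibition above 50%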;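 also: 0% = DMSO wells and 100% = digitonin-killed cells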); settings: HepG2 viability, 24-48 h, at 10 µM, hits give high values
# [3] = target: L-lactate dehydrogenase (Plasmodium falciparum (isolate CDC / Honduras)) (UniProt Q27743); test: PfLDH activity inhibition – cell lysate, 3D7 strain, counter-screen for P. falciparum growth inhibition project (AID 2304);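 also: 0% = vehicle and 100% = reference inhibitor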; settings: P. falciparum 3D7 crude extract, LDH APAD/NBT absorbance; at 2 µM; hits give high values
# [4] = inhibition of 3D7 malaria parasite growth – strain 3D7 (AID 2306);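 also: 0% = DMSO wells and 100% = chloroquine plus artemisinin control wells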; settings: P. falciparum 3D7 erythrocytic growth, LDH absorbance, 72 h; at 2 µM; hits give high values
# [5] = target: Calcium-dependent protein kinase 1 (Plasmodium falciparum (isolate 3D7)) (UniProt P62344); test: PfCDPK1 kinase inhibitors, biochemical, TCAMS library (AID 1159585; cut-off not given, nearly all actives have IC50 up to about 0.98 µM;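 also: inhibitors leave more ATP so luminescence rises with inhibition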); settings: recombinant PfCDPK1, Kinase-Glo ATP depletion luminescence
# [6] = target: Plasmodium falciparum protein kinase 6 (PK6, PF3D7_1337100) (UniProt Q8IDW1); test: PfPK6 kinase inhibitors, biochemical, TCAMS library (AID 1159586); settings: recombinant PfPK6, Kinase-Glo ATP depletion luminescence
# [7] = target: Protein kinase 7 (PK7), Plasmodium falciparum 3D7 (PF3D7_0213400) (UniProt Q7YTF7); test: inhibition of Plasmodium PK7 catalytic activity – biochemical, TCAMS antimalarial set, Kinase-Glo luminescence (AID 1159587); settings: recombinant PfPK7, Kinase-Glo ATP depletion luminescence
# [8] = target: Calcium-dependent protein kinase 4 (Plasmodium falciparum (isolate 3D7)) (UniProt Q8IBS5); test: PfCDPK4 kinase inhibitors, biochemical, TCAMS library (AID 1159588; cut-off not given, nearly all actives have IC50 up to about 0.91 µM); settings: recombinant PfCDPK4, Kinase-Glo ATP depletion luminescence
# Sequence of Calcium-dependent protein kinase 4 (Plasmodium falciparum (isolate 3D7)) (Q8IBS5 whole entry, looked up): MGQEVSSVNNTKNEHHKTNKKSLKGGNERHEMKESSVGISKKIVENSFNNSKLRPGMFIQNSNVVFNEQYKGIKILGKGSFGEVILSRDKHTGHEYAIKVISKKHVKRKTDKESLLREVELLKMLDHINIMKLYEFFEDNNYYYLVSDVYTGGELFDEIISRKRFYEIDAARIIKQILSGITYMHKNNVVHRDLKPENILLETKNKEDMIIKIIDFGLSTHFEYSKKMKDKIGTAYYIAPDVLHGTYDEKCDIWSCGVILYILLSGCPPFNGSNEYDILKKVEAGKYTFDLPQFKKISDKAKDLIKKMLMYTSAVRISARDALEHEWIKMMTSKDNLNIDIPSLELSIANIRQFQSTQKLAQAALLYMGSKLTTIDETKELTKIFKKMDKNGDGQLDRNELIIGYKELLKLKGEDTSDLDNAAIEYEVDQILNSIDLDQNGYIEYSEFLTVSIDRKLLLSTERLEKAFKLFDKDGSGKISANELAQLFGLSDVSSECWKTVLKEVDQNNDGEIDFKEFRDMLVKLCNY
# Sequence of Calcium-dependent protein kinase 1 (Plasmodium falciparum (isolate 3D7)) (P62344 whole entry, looked up): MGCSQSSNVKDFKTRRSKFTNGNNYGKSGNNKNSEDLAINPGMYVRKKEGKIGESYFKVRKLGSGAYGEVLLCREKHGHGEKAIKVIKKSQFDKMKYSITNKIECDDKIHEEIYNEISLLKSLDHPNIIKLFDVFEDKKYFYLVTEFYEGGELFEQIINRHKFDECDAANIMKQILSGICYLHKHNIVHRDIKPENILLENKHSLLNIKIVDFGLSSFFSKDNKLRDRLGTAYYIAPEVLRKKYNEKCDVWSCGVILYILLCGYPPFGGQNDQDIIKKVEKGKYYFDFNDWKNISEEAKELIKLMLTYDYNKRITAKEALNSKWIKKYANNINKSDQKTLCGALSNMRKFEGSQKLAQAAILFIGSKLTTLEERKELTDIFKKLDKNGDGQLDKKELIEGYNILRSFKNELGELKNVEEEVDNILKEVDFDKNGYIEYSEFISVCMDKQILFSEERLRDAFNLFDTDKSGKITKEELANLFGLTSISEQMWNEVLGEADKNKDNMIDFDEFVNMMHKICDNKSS
# Sequence of L-lactate dehydrogenase (Plasmodium falciparum (isolate CDC / Honduras)) (Q27743 whole entry, looked up): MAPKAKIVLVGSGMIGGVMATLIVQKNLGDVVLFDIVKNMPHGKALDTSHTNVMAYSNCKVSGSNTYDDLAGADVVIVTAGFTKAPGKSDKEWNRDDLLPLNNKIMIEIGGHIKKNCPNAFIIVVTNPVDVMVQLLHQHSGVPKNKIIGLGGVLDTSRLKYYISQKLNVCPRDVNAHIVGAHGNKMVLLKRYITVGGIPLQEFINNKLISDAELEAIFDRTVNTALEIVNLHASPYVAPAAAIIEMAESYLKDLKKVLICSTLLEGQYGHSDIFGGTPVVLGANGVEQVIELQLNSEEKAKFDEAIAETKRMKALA
# Sequence of Plasmodium falciparum protein kinase 6 (PK6, PF3D7_1337100) (Q8IDW1 1-305): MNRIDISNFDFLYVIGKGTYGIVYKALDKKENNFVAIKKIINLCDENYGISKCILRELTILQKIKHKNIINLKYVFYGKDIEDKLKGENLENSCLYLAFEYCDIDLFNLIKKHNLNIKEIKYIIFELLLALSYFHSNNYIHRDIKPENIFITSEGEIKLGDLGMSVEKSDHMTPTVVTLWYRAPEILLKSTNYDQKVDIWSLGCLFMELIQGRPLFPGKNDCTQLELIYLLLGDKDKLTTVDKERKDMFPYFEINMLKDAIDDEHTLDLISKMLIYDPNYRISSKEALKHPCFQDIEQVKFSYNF
# Sequence of Protein kinase 7 (PK7), Plasmodium falciparum 3D7 (PF3D7_0213400) (Q7YTF7 1-343): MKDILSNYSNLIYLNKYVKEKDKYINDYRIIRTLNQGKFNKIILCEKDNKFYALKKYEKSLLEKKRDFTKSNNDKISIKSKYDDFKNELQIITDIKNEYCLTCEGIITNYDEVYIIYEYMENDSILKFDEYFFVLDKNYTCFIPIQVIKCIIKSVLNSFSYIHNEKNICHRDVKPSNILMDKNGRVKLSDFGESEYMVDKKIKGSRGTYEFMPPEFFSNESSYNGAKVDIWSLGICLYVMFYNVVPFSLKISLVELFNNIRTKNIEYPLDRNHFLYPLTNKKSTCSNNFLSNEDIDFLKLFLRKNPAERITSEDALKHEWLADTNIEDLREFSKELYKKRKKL
SMILES,growth inhibition [1],inhibition [2],inhibition [3] [%],growth inhibition [4],outcome [5],outcome [6],outcome [7],outcome [8]
c1ccc(CNCc2cccc(-c3csc(-c4nc5ccccc5[nH]4)c3)c2)cc1,54% (active),24%,-3,102% (active),inactive,inactive,inactive,inactive
COc1ccc2c(NN=CC=Cc3ccccc3)ccnc2c1,100% (active),9%,4,100% (active),inactive,inactive,inactive,inactive
Cc1[nH]c2ccccc2c1CC1CCN(CC2CCN(C(=O)/C=C/c3ccc(Cl)c(Cl)c3)CC2)CC1,14%,34%,-3,92% (active),inactive,inactive,inactive,inactive
CC(C)N1CCC(N(Cc2ccc(-c3ccc(C(F)(F)F)cc3)cc2)C(=O)Cn2c(SCc3cccc(F)c3F)nc(=O)c3ccccc32)CC1,75% (active),74% (active),-4,91% (active),inactive,inactive,inactive,inactive
COc1ccc(Nc2nc(N3CCCC3)c3ccccc3n2)cc1,98% (active),40%,2,102% (active),inactive,inactive,inactive,inactive
CC(=O)Nc1ccc(CN(Cc2ccc(F)cc2)Cc2cccc(Oc3ccccc3)c2)cc1,82% (active),-8%,6,88% (active),inactive,inactive,inactive,inactive
COc1ccccc1C(=O)N1CCN(Cc2cccs2)CC1,1%,87% (active),-1,96% (active),inactive,inactive,inactive,inactive
Fc1cccc2sc(Nc3nc(-c4ccccn4)cs3)nc12,97% (active),30%,6,95% (active),inactive,inactive,inactive,inactive
CCCCCCCCNCCCSCCCNCCCCCCCC,47%,63% (active),-3,97% (active),inactive,inactive,inactive,inactive
O=C1COc2ccc3ccccc3c21,3%,-3%,6,99% (active),inactive,inactive,inactive,inactive
O=C(/C=C/c1ccc(Cl)c(Cl)c1)NCCCCCN1CCC(NC(=S)Nc2ccc(Cl)cc2Cl)CC1,47%,53% (active),-1,99% (active),inactive,inactive,inactive,inactive
Cc1cccc(NC(=S)NC2CCN(CCCCCNC(=O)/C=C/c3ccc(Cl)c(Cl)c3)CC2)c1,19%,14%,4,97% (active),inactive,inactive,inactive,inactive
Cc1cccc(-c2ccc(NC(=O)Nc3ccc4nccc(N5CCN(C)CC5)c4c3)cc2C)n1,95% (active),4%,-3,101% (active),inactive,inactive,inactive,inactive
Oc1ccc(CCNc2nc(NCc3ccccc3-c3ccc(C(F)(F)F)cc3)nc(N3CCCNCC3)n2)cc1,2%,12%,0,95% (active),inactive,inactive,inactive,inactive
O=C(NCCNc1ccnc(NCc2ccc(F)cc2)n1)c1cc2ccccc2s1,17%,6%,-5,99% (active),inactive,inactive,inactive,inactive
OC(CNCc1ccccc1OCc1ccccc1)c1cccc(Br)c1 (stereo not drawn),97% (active),-1%,0,100% (active),inactive,inactive,inactive,inactive
CN(CCCCNC(=O)/C=C/c1ccccc1)C1CC2(CCN(C(=O)OC(C)(C)C)CC2)c2ccccc21 (stereo not drawn),51% (active),11%,1,87% (active),inactive,inactive,inactive,inactive
CCOc1cc(O)c(-c2nc(N)ncc2-c2ccc3c(c2)OCCO3)cc1CC,68% (active),-5%,-1,99% (active),inactive,inactive,inactive,inactive
COc1ccc(-c2cccc(NC(=O)c3cccc(Cl)c3)c2)cc1CNC(C)C,8%,15%,-2,102% (active),inactive,inactive,inactive,inactive
Cc1cccc2[nH]c(-c3ccc(-c4cccc(CNC(C)C)c4)s3)nc12,97% (active),12%,2,100% (active),inactive,inactive,inactive,inactive
COc1ccc2c(c1)Nc1ccc(Cl)cc1C2N (stereo not drawn),99% (active),16%,3,101% (active),inactive,inactive,inactive,inactive

SMILES,growth inhibition [1],inhibition [2],inhibition [3] [%],growth inhibition [4],outcome [5],outcome [6],outcome [7],outcome [8]
O=C(NC(=Cc1cccc([N+](=O)[O-])c1)c1nc2ccccc2[nH]1)c1cccc(Br)c1,88% (active),-1%,0,85% (active),inactive,inactive,inactive,inactive
Cc1ccc(NC(=O)Cc2noc(CC3CCCN3C(=O)N[C@@H](C)c3ccccc3)n2)cc1 (stereo partly drawn),90% (active),1%,-1,95% (active),inactive,inactive,inactive,inactive
FC(F)(F)c1ccc2nc(-c3ccc(-c4ccc(CN5CCN(c6ccncc6)CC5)cc4)s3)[nH]c2c1,50% (active),97% (active),2,100% (active),inactive,inactive,inactive,inactive
CC(C)CNCc1cccc(-c2cccc(CN(CCCN3CCN(C)CC3)C(=O)/C=C/c3ccccc3)c2)c1,88% (active),44%,7,90% (active),inactive,inactive,inactive,inactive
Cc1cc(NCc2ccccc2)nc2cc(O)ccc12,80% (active),-7%,6,98% (active),inactive,inactive,inactive,inactive
Cc1nc(-c2cccc(C(=O)Nc3cnc4ccccc4c3)c2)no1,12%,15%,-10,85% (active),inactive,inactive,inactive,inactive
Cc1ccc2cc(C3NC(=O)c4ccccc4N3)c(Cl)nc2c1 (stereo not drawn),38%,-6%,1,91% (active),inactive,inactive,inactive,inactive
CN(C)CCOc1ccc(-c2cc(-c3ccc(Cl)c(O)c3)c(-c3ccncc3)[nH]2)cc1,92% (active),54% (active),5,98% (active),inactive,inactive,inactive,inactive
Cc1cccc2[nH]c(-c3ccc(-c4ccc(CNCCCNS(C)(=O)=O)cc4)s3)nc12,4%,13%,3,99% (active),inactive,inactive,inactive,inactive
N#Cc1ccc(-c2ccc(C(=O)NCCCCN3CCC(c4ccc5c(c4OCC(N)=O)CCCC5)CC3)nc2)cc1,97% (active),21%,-4,100% (active),inactive,inactive,inactive,inactive
O=C(/C=C/c1ccccc1Cl)Nc1ccc(Br)c(OCCN2CCN(CCN3CCCC3)CC2)c1,89% (active),26%,-7,99% (active),inactive,inactive,inactive,inactive
O=c1cc(NCCCN(Cc2ccccc2)Cc2ccccc2)[nH]c2ccccc12,93% (active),7%,-3,100% (active),inactive,inactive,inactive,inactive
Cc1ccc(NC(=O)c2cc(Br)cc(N3CCC(N(C)C)CC3)c2)cc1F,80% (active),23%,-3,100% (active),inactive,inactive,inactive,inactive
CC1(C)C(=O)Nc2ccccc2N1C(=O)CN1CCN(c2ccccc2O)CC1,72% (active),7%,0,92% (active),inactive,inactive,inactive,inactive
COc1ccc2nccc(NN=CC=Cc3ccccc3)c2c1,99% (active),11%,-3,101% (active),inactive,inactive,inactive,inactive
O=[N+]([O-])c1cc(C=NNc2nc3nonc3nc2Nc2ccc(F)cc2)c(Cl)cc1Cl,13%,5%,-4,98% (active),inactive,inactive,inactive,inactive
Cc1cccc2nc(C(=O)Nc3nc(CN4CCC(C)CC4)cs3)cn12,80% (active),-27%,0,94% (active),inactive,inactive,inactive,inactive
N#Cc1cccc(C(=O)Nc2cccc(-c3ccc(C(=O)Nc4cccnc4)cc3)c2)c1,10%,39%,-1,89% (active),inactive,inactive,inactive,inactive
Cc1cccc2[nH]c(-c3ccc(-c4cccc(CN5CCCCC5)c4)s3)nc12,92% (active),11%,-2,100% (active),inactive,inactive,inactive,inactive
CC(C)Sc1nc2c(c(=O)n1CCc1ccccc1)C1(CCCCC1)Cc1ccccc1-2,5%,8%,1,92% (active),inactive,inactive,inactive,inactive
